# Experimental data as given in ChEMBL document CHEMBL3988442, “University of Dundee, Small-Polar-MMV Screening Library” (2021).
# Out of some 48,000 compounds screened, about 13,000 (27%) showed an effect of 50% or more. This is one part of the list.
# System: Wolbachia pipientis
# Assay: Anti-Wolbachia Cell-Based Screen
# Type: functional
# Set-up: scale not given: in the data most compounds retested in dose-response had high values
# Conditions: 5 µM
row,SMILES,Percent Effect
1,O=C(Nc1ccccc1)N1CCc2nc(C(=O)N3CCCC3)sc2CC1,124.8%
2,O=C(O)C(F)(F)F.O=C(c1ccco1)N1CCCC2(CCN(c3nncs3)C2)C1 (stereo not drawn),102.9%
3,CC(NCc1ccnc(OC2CCC2)c1)c1cnn(C)c1 (stereo not drawn),127.4%
4,Cc1c(CS(C)(=O)=O)cccc1NCC1CCCCC1,1.975%
5,CN(C)C(=O)CO[C@H]1CO[C@@]2(CCN(S(C)(=O)=O)C2)C1,-10.41%
6,Cc1noc(C)c1C(=O)N1CC[C@H]2C[C@@H](c3nccs3)O[C@@H]2C1,-4.112%
7,O=C1NCCCC12CCN(Cc1ccc(SC3CCCCC3)o1)C2 (stereo not drawn),4.336%
8,c1cc(CCn2ccc(NC3CCSCC3)n2)ccn1,6.041%
9,CCC(=O)N1CCN(C(=O)NC2CCc3ccccc3C2)CC1 (stereo not drawn),-5.895%
10,CCN1CC(C(=O)NCCCc2nc(C)c(C)s2)CC1=O (stereo not drawn),-10.95%
11,COCC1CN(C(=O)Cc2ccccn2)Cc2ncnn2C1.O=C(O)C(F)(F)F (stereo not drawn),-1.318%
12,CCC(=O)N1CCC2(CC1)C(=O)N(C)CCN2Cc1csc(C)n1.O=C(O)C(F)(F)F,115.6%
13,Cn1cc(C(=O)CC2CCCN2C(=O)c2n[nH]c3ccccc23)cn1 (stereo not drawn),-3.127%
14,Cc1cc(CN(CC(N)=O)CC(C)C)no1,-21.97%
15,CS(=O)(=O)N1CCCC(c2nc(-c3ccccc3)c[nH]2)C1 (stereo not drawn),-2.942%
16,CC(C)Oc1ncccc1CNC(=O)N1CCOCC1,12.39%
17,CCN1CCN(Cc2coc(-c3cccc(F)c3)n2)CC1,3.559%
18,Cn1ccnc1SCCNc1nccc(C(F)(F)F)n1,-12.11%
19,CCOC(=O)c1ccc(NC(=O)c2cc3c([nH]c2=O)CCCC3)cc1,-8.889%
20,O=C(c1cncc(N2CCC3(CC2)NCCNC3=O)n1)N1CCCCC1,-23.93%
21,O=S(=O)(CCCn1cncn1)Cc1ccccc1Cl,-3.419%
22,CCC1=N[C@@]2(CC[C@@H]3CN(Cc4ccccc4C)C[C@@H]32)C(=O)N1.O=C(O)C(F)(F)F,-9.167%
23,CC(=O)N1CCCN(C(=O)NCCCNS(C)(=O)=O)CC1,-1.689%

row,SMILES,Percent Effect
1,CCOc1ncnc2c1CCN(S(=O)(=O)CC)CC2,-16.86%
2,CCn1cc(CN2CCN(C)C3(CCC(=O)N(CC4CC4)CC3)C2)cn1 (stereo not drawn),0.5097%
3,O=C(C1COCCO1)N1CCN(Cc2ccc3c(c2)CCO3)CC1 (stereo not drawn),2.717%
4,CC(Cn1cccn1)NC(=O)NCc1cccnc1 (stereo not drawn),125.3%
5,O=C(CCNC(=O)C1CCCC1)NCc1ccccc1Cn1cncn1,1.009%
6,CNC(=O)[C@H]1C[C@H]2OCC[C@H]2N(Cc2ccc(F)cc2)C1.O=C(O)C(F)(F)F,-9.122%
7,Cc1cnccc1NCCNC(=O)[C@H]1CNC[C@H](C(=O)N2CCCC2)C1,142%
8,CSc1ccc(C(CNC(C)=O)N2CCc3sccc3C2)cc1 (stereo not drawn),95.64%
9,Cn1nc(CN2CCCN(C3CCCC3)CC2)c2c(Cl)cccc21,4.033%
10,O=C(CC1CCCC1)N1CCCC1c1nc(O)cc(-c2ccccn2)n1 (stereo not drawn),-10.15%
11,COc1cc(CN2CCCC2)ccc1Oc1ccc2c(c1)CC(CN)O2 (stereo not drawn),-3.423%
12,CN(C)C(=O)COCC1CN(CC2CCOCC2)Cc2ncn(C)c21 (stereo not drawn),99.32%
13,CN(C)C[C@@H]1C[C@@H]2CN(C(=O)Cc3cccs3)CC[C@@H]2N1C,87.94%
14,CCN1CC[C@@]2(C(=O)N(C)C)CCN(C(=O)Cc3ccccc3)CC[C@@H]12.O=C(O)C(F)(F)F,0.7047%
15,CCCS(=O)(=O)CC(=O)Nc1ccsc1,-10.7%
16,CNC(=O)[C@@H](c1ccccc1)N1CCC[C@H]1C(=O)NC1CCCCC1.Cl,13.78%
17,Cc1ccsc1[C@@H]1CCN(C(=O)CCc2nc3ccccc3[nH]2)C[C@H]1O,-8.794%
18,O=C1CCC2(CCCN(C(=O)c3cccs3)C2)N1 (stereo not drawn),-85.27%
19,O=C(c1ccc(NC2CC2)nc1)N1CCCC(n2cccn2)C1 (stereo not drawn),-7.453%
20,CC(C)(C)CNC(=O)CNC(=O)C1CC1,-0.05069%
21,CCCNC(=O)c1nc2c(o1)CN(c1ncccn1)C2,-1.924%
22,COc1cccc(C(C)N2CCN(S(C)(=O)=O)CC2)c1 (stereo not drawn),-19.03%
23,c1csc(SCC2CN=C(N3CCOCC3)S2)c1 (stereo not drawn),-10.18%

row,SMILES,Percent Effect
1,CCC(CNC(=O)c1ccccc1OC)N1CCc2ccccc2C1 (stereo not drawn),13.81%
2,Cc1nc(CN2CCCC(C)(CO)C2)no1 (stereo not drawn),110.1%
3,CCn1cc(C(=O)N2CCCN(c3cccnn3)CC2)c2ccccc21,-8.81%
4,CN(C)c1nc(CNC(=O)NC2COc3ccccc32)cs1 (stereo not drawn),-3.429%
5,C1CCN(CCOC2CCNCC2)CC1,5.861%
6,Cc1nc([C@H]2C[C@@H]3CCN(Cc4scnc4C)C[C@H]3O2)no1.O=C(O)C(F)(F)F,-18.74%
7,Cc1csc(CN(C)CCOc2ccccc2)n1,-0.03273%
8,CC(C)n1c2ccccc2c2c1cc(C(=O)N(C)C)n2S(C)(=O)=O,91.91%
9,COCCC(=O)N1CCN(CC2CC2)c2ccccc21,-5.529%
10,COCCC(=O)N1CCC(c2nc(O)cc(-c3ccncc3)n2)C1 (stereo not drawn),95%
11,CCSc1ncc(CN2CCN(c3nc(C)cnc3C)CC2)cn1,-7.047%
12,Cc1cccc(C)c1OC1CN(Cc2cnn(C)c2)C1,-10.44%
13,CSCc1cc(F)ccc1CNCc1cccc(O)c1,105.8%
14,CC(C)(CCS(C)(=O)=O)CNc1ccc2ccc(F)cc2n1,0.04358%
15,O=C(Nc1cc(F)ccc1OCC1CCCO1)N1CCCC1 (stereo not drawn),75.82%
16,COC(=O)c1cccn1C1CCN(Cc2cccnc2)CC1,126.9%
17,CCn1nc(C)c(CNC(=O)C2COc3ccccc3C2)c1C (stereo not drawn),-10.56%
18,O=C(C1CCN(c2ccnc3ccc(Br)cc23)CC1)N1CCOCC1,20.8%
19,COc1ccc(C)cc1-c1[nH]c2ccccc2c1C(=O)O,86.15%
20,CCc1nccn1C1CCCN(C(=O)Cc2cn3ccsc3n2)C1 (stereo not drawn),106.2%
21,CC(C)n1cnnc1CN(C)Cc1ccoc1,9.92%
22,CCN(C)C(=O)c1ccc2c(c1)C(c1nc[nH]n1)CN2S(C)(=O)=O (stereo not drawn),-2.777%
